In the library only some 10% were active in any assay of this set; here they are far more common.
GPT2 inhibitor = Primary qHTS assay for inhibitors of Glutamate pyruvate transaminase 2 (GPT2); Recombinant GPT2, coupled pyruvate oxidase/HRP Amplex Red fluorescence; Potency, µM (doses to about 57.7 µM), hits mostly inhibitors; actives 0.25% (n = 100,000); also: nearly all actives have a fitted effect of over 60% in size
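Inhibition is scored from Amplex Red fluorescence generated when pyruvate oxidase and HRP act on pyruvate released by GPT2. Reactions contain 10ng/uL enzyme, 250uM a-KG and 2mM L-alanine and run 30 min at room temperature.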
hNpr1 antagonist = Natriuretic polypeptide receptor (hNpr1) antagonism - Primary qHTS; Atrial natriuretic peptide receptor 1 (Homo sapiens), P16066; HEK293 hNpr1 GloSensor cGMP, ANP-stimulated luminescence; Potency, µM (series often up to 46.3 µM), most hits filed as inhibitors; actives 1.6% (n = 76,000); AID 1347048, 2019; calls by dose curve; also: nearly all actives have a fitted effect of over 60% in size
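HEK293 cells stably expressing human Npr1 and cGMP GloSensor pGS-40F, loaded 2 h with 2% GloSensor reagent, given compound 30 min at room temperature. Luminescence read before and 20 min after 0.1 nM hNppA.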
HEK cytotox = Cytotoxic Profiling in HEK 293 Cell Line of Diverse Libraries Using Quantitative High-Throughput Screening | Potency, µM (titrated, usually from 115 µM), usual class: inhibitors | actives 6.6% (n = 94,000) | HEK 293 viability, ATP luminescence (CellTiter-Glo), 48-72 h; also: nearly all actives have a fitted effect of over 60% in size
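Viability of HEK 293 cells, plated at 250 cells/well, was judged by cellular ATP after compound treatment for 48 or 72 hr. Luminescence was imaged 10 min after CellTiter-Glo addition at room temperature.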
NIH3T3 tox = Cytotoxic Profiling in NIH 3T3 Cell Line of Diverse Libraries Using Quantitative High-Throughput Screening. NIH 3T3 viability, CellTiter-Glo ATP luminescence, 48-72 h. Potency, µM (top dose mostly 96.7 µM), hits mostly inhibitors. actives 4.3% (n = 94,000). AID 1345082, 2018; also: nearly all actives have a fitted effect of over 55% in size
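Cytotoxicity is measured as loss of cellular ATP: NIH 3T3 cells (400/well) are exposed to compound for 48 or 72 hr at 37 °C, then CellTiter-Glo luminescence is imaged after 10 min at room temperature.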
Luciferase inh = Firefly luciferase inhibition profiling of diverse chemical library using quantitative high-throughput screening | Luciferin 4-monooxygenase (Photinus pyralis), P08659 | purified P. pyralis luciferase, luminescence, biochemical | Potency, µM (doses to about 115 µM), hits mostly inhibitors | actives 2.5% (n = 76,000) | AID 1347043, 2019; also: nearly all actives have a fitted effect of over 65% in size
Target sequence (P08659 whole entry, looked up): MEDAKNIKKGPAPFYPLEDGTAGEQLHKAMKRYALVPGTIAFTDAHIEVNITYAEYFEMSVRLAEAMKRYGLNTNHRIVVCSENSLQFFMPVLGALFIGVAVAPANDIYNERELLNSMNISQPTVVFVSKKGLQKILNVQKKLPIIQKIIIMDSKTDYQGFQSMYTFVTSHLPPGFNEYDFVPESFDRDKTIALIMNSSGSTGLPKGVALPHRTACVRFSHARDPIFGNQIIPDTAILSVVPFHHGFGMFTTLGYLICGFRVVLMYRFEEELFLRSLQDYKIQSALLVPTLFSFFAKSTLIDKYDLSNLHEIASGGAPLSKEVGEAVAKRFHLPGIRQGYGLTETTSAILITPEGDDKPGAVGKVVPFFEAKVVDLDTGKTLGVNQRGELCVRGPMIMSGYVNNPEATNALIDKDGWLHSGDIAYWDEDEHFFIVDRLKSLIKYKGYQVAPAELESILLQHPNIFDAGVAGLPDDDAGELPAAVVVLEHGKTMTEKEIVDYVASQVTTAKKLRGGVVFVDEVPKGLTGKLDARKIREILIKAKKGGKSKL
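Biochemical qHTS: compound (6-point titration) added to 10uM D-luciferin plus 10uM ATP in Tris acetate pH 7.5 buffer with Mg, Tween-20 and BSA, then purified enzyme at 10nM; light output imaged.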
NPR1 antag cnf = Natriuretic polypeptide receptor (hNpr1) antagonism - Confirmation; shares compounds with hNpr1 antagonist; HEK293 hNpr1 cGMP GloSensor luminescence, ANP-stimulated; Potency, µM (top dose mostly 57.6 µM), most hits filed as inhibitors; actives 76% (n = 1,400); calls by dose curve; also: nearly all actives have a fitted effect of over 70% in size
NPR2 antag = Natriuretic polypeptide receptor (hNpr2) antagonism - Subtype selectivity assay; shares compounds with hNpr1 antagonist; HEK293 hNpr2 GloSensor cGMP luminescence, CNP-stimulated; Potency, µM (top dose mostly 57.6 µM), most hits filed as inhibitors; actives 67% (n = 1,400); AID 1347046, 2019; calls by dose curve; also: nearly all actives have a fitted effect of over 70% in size
FLuc counter = Natriuretic polypeptide receptor (hNpr1) antagonism - Confirmation firefly luciferase (FLuc) inhibition counterscreen; purified FLuc enzyme, luminescence, Km substrate; Potency, µM (series often up to 57.6 µM), actives largely listed as inhibitors; AID 1347047, 2019; shares compounds with hNpr1 antagonist; actives 0.7% (n = 1,400)
GloSensor ctrl = Natriuretic polypeptide receptor (hNpr1) antagonism - Counterscreen GloSensor control cell line; shares compounds with hNpr1 antagonist; HEK293 GloSensor cGMP, SNP-stimulated, luminescence; Potency, µM (top dose mostly 57.6 µM), most hits filed as inhibitors; actives 69% (n = 1,400); AID 1347051, 2019; calls by dose curve; also: nearly all actives have a fitted effect of over 70% in size
Hits are given with their value; n = inactive; u = inconclusive; x = not tested or not shown. Unless noted, calls follow the shape of the dose curve; as a rule, active = well fitted curve in the direction sought with a large enough effect; inconclusive = small, poorly fitted or top-dose-only effect, or another doubt; inactive = no such curve, though single readings can be large; an effect the other way counts as inactive or inconclusive.

SMILES	GPT2 inhibitor	hNpr1 antagonist	HEK cytotox	NIH3T3 tox	Luciferase inh	NPR1 antag cnf	NPR2 antag	FLuc counter	GloSensor ctrl
CC(C)c1ccc(CN2CC[C@@H]3OCC(=O)N(C(C)C)[C@H]3CC2)cc1	n	8.9µM	u	u	n	7.9µM	11µM	n	6.3µM
COc1ccccc1C(=O)N1CCCN(c2cc(-c3ccc(F)cc3)[nH]n2)CC1	n	n	u	u	n	x	x	x	x
COc1ccc(CCC(=O)N2CCC(Cc3nc(-c4ccc(F)cc4)no3)CC2)cc1	n	5.6µM	u	u	n	4.3µM	11µM	n	11µM
COc1ccc(C(=O)N2CCC3(CC2)OC(=O)N(Cc2ccccc2F)C3(C)c2ccccc2)cn1 (centres undefined)	n	n	u	u	n	x	x	x	x
CC(C)n1c(CNC(=O)Cn2nc3c(cc2=O)CCCCC3)nc2ccccc21	n	n	u	u	n	x	x	x	x
COc1ccc(-c2noc(CC3CCN(C(=O)Cc4ccccc4OC)CC3)n2)cc1	n	u	u	u	n	22µM	19µM	n	22µM
Cn1c(=O)n([C@H]2CCCN(C(=O)c3ccc4nc[nH]c4c3)C2)c2ncccc21	n	n	n	n	n	x	x	x	x
CC(=O)Nc1ccc(C(=O)N2CCC3(CC2)N=C(c2ccc(Br)cc2)NO3)cc1	n	13µM	u	n	n	19µM	15µM	n	15µM
COc1ncccc1-c1cnc2[nH]cc(CC(N)=O)c2c1	n	n	n	u	n	x	x	x	x
Cc1nn(Cc2ccccc2)c(C)c1[C@@H]1C=C[C@@H](NS(=O)(=O)c2cccs2)C1	n	u	u	u	n	u	u	n	u
O=C(Nc1ccc(F)cc1)c1cc2n(n1)CC(c1ccc(Br)cc1)OC2 (centres undefined)	n	11.2µM	u	u	n	u	u	n	u
CCC1=C(C(=O)OC)C(c2ccccc2Cl)N2C(CC(=O)N(C)Cc3ccccc3)=CSC2=N1 (centres undefined)	n	u	u	u	n	u	u	n	u
COc1ccc(-c2cc(N3CCN(C(=O)c4ccc(F)cc4F)CC3)n[nH]2)cc1	n	n	u	u	n	x	x	x	x
Fc1ccc(CNCc2cccnc2N2CCN(c3ccccn3)CC2)cc1F	n	n	u	u	n	x	x	x	x
COc1ccc(F)cc1-c1cccc(C(=O)NCCNC(=O)C(C)(C)C)c1	n	x	u	u	x	x	x	x	x
COc1ccc(CNC(=O)c2ccc(Cn3ccn4nc5c(c4c3=O)CCCC5)cc2)cc1	n	11.2µM	20µM	u	n	27.3µM	27.3µM	n	27.3µM
COc1ccc(C(=O)N2CCC(Cc3nc(-c4ccccc4)no3)CC2)cc1OC	n	2.82µM	u	u	n	5.44µM	6.85µM	n	5.44µM
Cc1cc(C)n(CC(=O)N[C@@H]2CN(Cc3ccccc3)C[C@H]2CN(C)C)c(=O)n1	n	11µM	n	n	n	n	n	n	n
COc1cccc(-c2cc(-c3ccc(OC)nc3)c3cncn3c2)c1	n	n	u	u	n	x	x	x	x
COc1ccccc1C(=O)N1CCn2c(nnc2-c2ccncc2)C1	n	x	n	n	x	x	x	x	x
O=C(Nc1ccccc1)c1cnc2c(c1)N(C(=O)Cc1ccc(O)cc1)CCC2	n	28.2µM	u	n	n	35.3µM	35.3µM	n	35.3µM
O=C(N[C@H]1CO[C@H]2[C@@H]1OC[C@@H]2n1nnnc1Oc1ccccc1)c1ccc(C(F)(F)F)cc1	n	10µM	u	u	n	10.9µM	12.2µM	n	9.68µM
COc1ccc(-c2noc(CC3CCN(C(=O)C4(c5ccc(OC)cc5)CC4)CC3)n2)cc1	n	1.41µM	u	u	n	2.73µM	3.43µM	n	3.06µM
Cc1ccc(NC(=O)Cn2cccc2-c2nc(-c3ccc(F)cc3)no2)c(C)c1	n	n	n	n	n	x	x	x	x
Cc1noc(C)c1[S+](=O)([O-])N1CCC(N2Cc3cnc(C)n3C2=O)CC1	n	n	n	n	n	x	x	x	x
SMILES	GPT2 inhibitor	hNpr1 antagonist	HEK cytotox	NIH3T3 tox	Luciferase inh	NPR1 antag cnf	NPR2 antag	FLuc counter	GloSensor ctrl
O=C(c1ccncc1)N1CC2CCC(C1)N2Cc1ccc(-c2ccsc2)cc1	n	2.5µM	u	u	n	6.9µM	6.9µM	n	6.1µM
COc1ccc(NC(=O)Cc2c[nH]c3ncc(-c4ccccc4)cc23)cn1	n	u	u	n	n	u	u	n	n
Cc1ccc(C(=O)N2CCC(Cc3nc(-c4ccccc4)no3)CC2)s1	n	6.31µM	31.6µM	u	n	7.69µM	9.68µM	n	8.62µM
O=C(N1CC(Oc2ccc(-c3noc(-c4ccccc4)n3)cc2)C1)C1(c2ccccc2)CC1	n	n	n	n	n	x	x	x	x
Cc1cc(CNC(=O)c2ccc3c(c2)n(CC2CC2)c(=O)n3C2CCCCC2)on1	n	5.6µM	n	u	n	14µM	4.8µM	n	n
COc1ccccc1-c1cccc(C(=O)N2CCC[C@H]2C(=O)NCc2ccc(F)cc2)c1	n	x	u	u	x	x	x	x	x
CCn1cc(-c2ccc(OC)cc2)cc1C(=O)N1CCCCCC1	n	n	u	n	n	x	x	x	x
Cc1ccc(C(=O)N2CCC(Cc3nc(-c4ccc(F)cc4)no3)CC2)cn1	n	1.1µM	u	u	n	1.4µM	1.9µM	n	1.5µM
COc1ccc(OCC(=O)N2CCC(Cc3nc(-c4cnccn4)no3)CC2)cc1	n	n	n	u	n	x	x	x	x
Cn1nc(C(=O)NC2CC(c3cc(N4CCCC4)ncn3)C2)ccc1=O (centres undefined)	n	n	n	n	n	x	x	x	x
O=C(Nc1ccc(Oc2ccccc2)cc1)N[C@H]1CO[C@H]2[C@@H]1OC[C@@H]2n1nnnc1Oc1ccc(-n2ccnc2)cc1	n	11µM	40µM	u	n	22µM	22µM	n	17µM
O=C(c1cc(F)ccc1F)N1CCC2(CC1)N=C(c1ccc(Cl)cc1)NO2	n	15.8µM	u	u	n	24.3µM	21.7µM	n	24.3µM

Screening results: PubChem BioAssay, National Center for Advancing Translational Sciences (NCATS)
